# Laboratory results published in publication PMC11062922 (Nature Chemical Biology, 2023).
# Like-named read-outs stand apart in the source and are kept apart here.
# Tested on: IRAK4
# Settings: read-out: apparent Kd, n = 1
substance,measurement,setting,value
Lestaurtinib,potency estimated from few doses,"compound concentrations:100 nM and 1000 nM (sheet 'Lestaurtinib' of Supplementary Table 1),run:Lestaurtinib_02443_R2,Plate:MR009",92.2 nM
same,potency estimated from few doses,"compound concentrations:100 nM and 1000 nM (sheet 'Lestaurtinib' of Supplementary Table 1),run:Lestaurtinib_02443_R3,Plate:MR009",98.9 nM
same,potency estimated from few doses,"compound concentrations:100 nM and 1000 nM (sheet 'Lestaurtinib' of Supplementary Table 1),run:Lestaurtinib_02473_R1,Plate:MR010",79.8 nM
same,potency estimated from few doses,"compound concentrations:100 nM and 1000 nM (sheet 'Lestaurtinib' of Supplementary Table 1),run:Lestaurtinib_02473_R2,Plate:MR010",132 nM
same,potency estimated from few doses,"compound concentrations:100 nM and 1000 nM (sheet 'Lestaurtinib' of Supplementary Table 1),run:Lestaurtinib_02473_R3,Plate:MR010",96.5 nM
same,potency estimated from few doses,"compound concentrations:100 nM and 1000 nM (sheet 'Lestaurtinib' of Supplementary Table 1),run:Lestaurtinib_02482_R1,Plate:MR011",78.2 nM
same,potency estimated from few doses,"compound concentrations:100 nM and 1000 nM (sheet 'Lestaurtinib' of Supplementary Table 1),run:Lestaurtinib_02482_R2,Plate:MR011",180 nM
same,potency estimated from few doses,"compound concentrations:100 nM and 1000 nM (sheet 'Lestaurtinib' of Supplementary Table 1),run:Lestaurtinib_02482_R3,Plate:MR011",99.7 nM
same,potency estimated from few doses,"compound concentrations:100 nM and 1000 nM (sheet 'Lestaurtinib' of Supplementary Table 1),run:Lestaurtinib_02496_R1,Plate:MR013",124 nM
same,potency estimated from few doses,"compound concentrations:100 nM and 1000 nM (sheet 'Lestaurtinib' of Supplementary Table 1),run:Lestaurtinib_02496_R2,Plate:MR013",146 nM
same,potency estimated from few doses,"compound concentrations:100 nM and 1000 nM (sheet 'Lestaurtinib' of Supplementary Table 1),run:Lestaurtinib_02496_R3,Plate:MR013",193 nM
same,potency estimated from few doses,"compound concentrations:100 nM and 1000 nM (sheet 'Lestaurtinib' of Supplementary Table 1),run:Lestaurtinib_02566_R1,Plate:MR014",142 nM
same,potency estimated from few doses,"compound concentrations:100 nM and 1000 nM (sheet 'Lestaurtinib' of Supplementary Table 1),run:Lestaurtinib_02566_R3,Plate:MR014",80.8 nM
same,potency estimated from few doses,"compound concentrations:100 nM and 1000 nM (sheet 'Lestaurtinib' of Supplementary Table 1),run:Lestaurtinib_02577_R1,Plate:MR016",88.6 nM
same,potency estimated from few doses,"compound concentrations:100 nM and 1000 nM (sheet 'Lestaurtinib' of Supplementary Table 1),run:Lestaurtinib_02577_R2,Plate:MR016",97.5 nM
same,potency estimated from few doses,"compound concentrations:100 nM and 1000 nM (sheet 'Lestaurtinib' of Supplementary Table 1),run:Lestaurtinib_02577_R3,Plate:MR016",63.8 nM
same,potency estimated from few doses,"compound concentrations:100 nM and 1000 nM (sheet 'Lestaurtinib' of Supplementary Table 1),run:Lestaurtinib_02601_R1,Plate:MR018",144 nM
same,potency estimated from few doses,"compound concentrations:100 nM and 1000 nM (sheet 'Lestaurtinib' of Supplementary Table 1),run:Lestaurtinib_02601_R2,Plate:MR018",142 nM
same,potency estimated from few doses,"compound concentrations:100 nM and 1000 nM (sheet 'Lestaurtinib' of Supplementary Table 1),run:Lestaurtinib_02606_R1,Plate:MR019",88.5 nM
same,potency estimated from few doses,"compound concentrations:100 nM and 1000 nM (sheet 'Lestaurtinib' of Supplementary Table 1),run:Lestaurtinib_02624_R2,Plate:MR020",143 nM
same,potency estimated from few doses,"compound concentrations:100 nM and 1000 nM (sheet 'Lestaurtinib' of Supplementary Table 1),run:Lestaurtinib_02624_R3,Plate:MR020",124 nM
same,potency estimated from few doses,"compound concentrations:100 nM and 1000 nM (sheet 'Lestaurtinib' of Supplementary Table 1),run:Lestaurtinib_02724_R2,Plate:MR021",99.3 nM
same,potency estimated from few doses,"compound concentrations:100 nM and 1000 nM (sheet 'Lestaurtinib' of Supplementary Table 1),run:Lestaurtinib_02741_R1,Plate:MR023",89.6 nM
same,potency estimated from few doses,"compound concentrations:100 nM and 1000 nM (sheet 'Lestaurtinib' of Supplementary Table 1),run:Lestaurtinib_02741_R3,Plate:MR023",71.3 nM
same,potency estimated from few doses,"compound concentrations:100 nM and 1000 nM (sheet 'Lestaurtinib' of Supplementary Table 1),run:Lestaurtinib_02748_R3,Plate:MR024",80.9 nM
same,potency estimated from few doses,"compound concentrations:100 nM and 1000 nM (sheet 'Lestaurtinib' of Supplementary Table 1),run:Lestaurtinib_02752_R2,Plate:MR025",160 nM
same,potency estimated from few doses,"compound concentrations:100 nM and 1000 nM (sheet 'Lestaurtinib' of Supplementary Table 1),run:Lestaurtinib_02752_R3,Plate:MR025",80.1 nM
same,potency estimated from few doses,"compound concentrations:100 nM and 1000 nM (sheet 'Lestaurtinib' of Supplementary Table 1),run:Lestaurtinib_02765_R2,Plate:MR026",75.7 nM
same,potency estimated from few doses,"compound concentrations:100 nM and 1000 nM (sheet 'Lestaurtinib' of Supplementary Table 1),run:Lestaurtinib_02766_R2,Plate:MR027",146 nM
same,potency estimated from few doses,"compound concentrations:100 nM and 1000 nM (sheet 'Lestaurtinib' of Supplementary Table 1),run:Lestaurtinib_02766_R3,Plate:MR027",121 nM
same,potency estimated from few doses,"compound concentrations:100 nM and 1000 nM (sheet 'Lestaurtinib' of Supplementary Table 1),run:Lestaurtinib_02768_R1,Plate:MR028",136 nM
same,potency estimated from few doses,"compound concentrations:100 nM and 1000 nM (sheet 'Lestaurtinib' of Supplementary Table 1),run:Lestaurtinib_02768_R2,Plate:MR028",97.8 nM
same,potency estimated from few doses,"compound concentrations:100 nM and 1000 nM (sheet 'Lestaurtinib' of Supplementary Table 1),run:Lestaurtinib_02795_R2,Plate:MR022",94.1 nM
same,potency estimated from few doses,"compound concentrations:100 nM and 1000 nM (sheet 'Lestaurtinib' of Supplementary Table 1),run:Lestaurtinib_02795_R3,Plate:MR022",239 nM
same,potency estimated from few doses,"compound concentrations:100 nM and 1000 nM (sheet 'Lestaurtinib' of Supplementary Table 1),run:Lestaurtinib_02896_R1,Plate:MR030",113 nM
same,potency estimated from few doses,"compound concentrations:100 nM and 1000 nM (sheet 'Lestaurtinib' of Supplementary Table 1),run:Lestaurtinib_03172_R2,Plate:MR031",66.2 nM
